# From PubChem BioAssay AID2069 (Sanford-Burnham Center for Chemical Genomics, 2009)
# Out of some 1,200 compounds screened, about 210 (18%) were called active. A selection follows. Unmarked numbers belong to inactive results. Rule as the data show it: active = inhibition above about 30%; inactive = the rest.
# Assay: HTRF signal interference by compounds, confirmation, artefact control for SUMOylation inhibitor project, biochemical, uHTS (AID 2069)
# Conditions: HTRF interference counterscreen, fluorescence, at 35 µM, active compounds read high
row,Structure (SMILES),inhibition
1,S=c1[nH]nc(-c2ccncc2)n1/N=C/c1ccccc1Cl,-1.75%
2,NC(=O)N/N=C/c1ccc2cccc(OCc3ccccc3)c2n1,68.3% (active)
3,O=C(Nc1cccc2nsnc12)c1ccc(-c2cccc(Cl)c2)o1,25.9%
4,Cc1cccc(NC2=C(NCCO)C(=O)c3ccccc3C2=O)c1,-25.1%
5,CC(=O)NC1C(=O)N(CCN2CCOCC2)c2ccc(Cl)cc21 (stereo unspecified),25.8%
6,NCCSc1c(-c2ccccc2)[nH]c2ccccc12,0.7%
7,Cc1cccc(C)c1OCC(=O)N=Nc1c(O)[nH]c2ccc(Br)cc12,-1.15%
8,Cc1ccc(/C=C2\SC(=S)N(/N=C/c3cc([N+](=O)[O-])ccc3O)C2=O)o1,-7.65%
9,NC(=O)C1CCN(C2=C(NS(=O)(=O)c3ccccc3)C(=O)c3ccccc3C2=O)CC1,-13.8%
10,O=C1c2ccccc2C(=O)C12OC2c1ccc(Cl)cc1 (stereo unspecified),4.4%
11,Cc1ccc(-c2nc3ccccc3o2)cc1NC(=O)c1ccc2c(c1)OCO2,16.6%
12,NC(=O)c1sc2nc(-c3ccco3)ccc2c1N,41.8% (active)
13,Cc1nn(CC(=O)Nc2ccc(C(=O)N(C)C)cc2)c(=O)c2ccccc12,-0.95%
14,C[n+]1cccc2c(Br)ccc([O-])c21,-20.8%
15,COc1ccc(NC(=O)C(=O)N/N=C\c2ccc(CNC(=O)C(=O)Nc3ccc(C)c(C)c3)o2)c(OC)c1,15.9%
16,O=C(O)CN1C(=O)/C(=C\c2cc([N+](=O)[O-])ccc2OCc2ccccc2Cl)SC1=S,8.45%
17,O=C(Nc1nc(-c2ccccc2)cs1)c1ccccc1NS(=O)(=O)c1ccc(F)cc1,9.2%
18,N=C1S/C(=C\c2ccc(O)cc2)C(=O)N1c1ccc(F)cc1,14.8%
19,CCOC(=O)N1CCC(c2cc(=O)n(-c3ccccc3)[nH]2)CC1,2.2%
20,Cc1ccc(NC(=O)Cn2c(O)c(N=NC(=O)c3cc4ccccc4cc3O)c3ccccc32)cc1,8.55%
21,CCc1ccc2c(c1)C(NC(C)=O)C(=O)N2CCN1CCOCC1 (stereo unspecified),30.8% (active)
22,Cc1cnc(C(=O)OCC(=O)c2ccc(F)cc2)cn1,-5.75%
23,COc1ccc(S(=O)(=O)/N=C2/NC(=O)/C(=C\c3ccco3)S2)cc1,-10.3%

row,Structure (SMILES),inhibition
1,Cc1ccc(S(=O)(=O)NNC(=O)Nc2cccc3ccccc23)cc1,4.05%
2,O=C(CNc1cccc2ccccc12)c1ccc([N+](=O)[O-])cc1,-2.7%
3,COc1ccc(/C=C/c2cc(C(=O)O)c3ccccc3n2)cc1,68.2% (active)
4,Cc1ccc(O)c(CNc2cccc3cccnc23)c1,-18.2%
5,CC1N(C)c2cccc3cccc(c23)N1C,-9.25%
6,COc1ccc2cc3c(N)nn(C(=O)Cc4ccc(Cl)cc4)c3nc2c1,23.9%
7,COc1ccccc1NC(=O)CSc1ccc2nnc(-c3ccccn3)n2n1,-3.25%
8,NS(=O)(=O)c1ccc(-c2ccc(/C=C3\NC(=S)NC3=O)o2)cc1,-17.4%
9,O=C(O)c1ccc(N2N=C(c3ccccc3)CC2c2ccccc2)cc1 (stereo unspecified),60.1% (active)
10,CCOC(=O)N1CCN(C2=C(NS(=O)(=O)c3ccc(C)cc3)C(=O)c3ccccc3C2=O)CC1,-12.7%
11,Cc1ccc(S(=O)(=O)C(C#N)c2nc3ccccc3nc2N2CCCC2)cc1C (stereo unspecified),-3.55%
12,Cc1c(NC(=S)N/N=C/c2cc([N+](=O)[O-])ccc2O)c(=O)n(-c2ccccc2)n1C,11.2%
13,COc1cccc(NC(=O)Nc2nnc(-c3ccccc3SCc3ccccc3)s2)c1,2.35%
14,Cn1cccc1/C=N/NC(=O)c1sc2cc(Cl)ccc2c1Cl,15%
15,Cc1c(O)ccc2c(CC(=O)N[C@@H](Cc3ccc(O)cc3)C(=O)O)cc(=O)oc12,39.9% (active)
16,Cc1cc(C)c(S(=O)(=O)NCC23C=CC(O2)C2C(=O)N(c4ccccc4)C(=O)C23)c(C)c1 (stereo unspecified),-17.5%
17,COCCn1c(N)c(C(=O)NCc2cccs2)c2nc3ccccc3nc21,28.6%
18,CCN(CC(=O)c1c(N)n(C)c(=O)n(C)c1=O)c1cccc2ccccc12,11.8%
19,O=c1cc2c(=O)oc3cc(O)c(O)oc3c2c(O)c1O,-3.8%
20,CCCC(=O)NC(=S)Nc1cccc2c(O)cccc12,11.1%
21,CCc1nc2sc(C(C)=O)c(N)c2c2c1CCCC2,9.65%
22,O=C(CNc1cccc2ccccc12)N/N=C/c1ccc([N+](=O)[O-])cc1,-4%
23,COC(=O)c1cc(O)cc(OC)c1Oc1cc(C)cc(O)c1C(=O)O,11%

row,Structure (SMILES),inhibition
1,CCOc1ccc(NC(=S)Nc2cccc3ccccc23)cc1,-13.5%
2,Cc1cc(C)c(S(=O)(=O)/N=C2/C=C(SCC(=O)O)C(=O)c3ccccc32)cc1C,-10.7%
3,COC(=O)Cn1c2ccc(C)cc2c2nc(C)sc21,2.05%
4,COc1ccc(/C=C/c2nnc(NC(=O)CSc3ccc(C)cc3)s2)cc1,9.65%
5,NC(=S)n1[nH]c(-c2ccc([N+](=O)[O-])cc2)c(N=Nc2cccc(Cl)c2)c1=O,10.7%
6,CC1=NN(c2ccc(Cl)cc2)C(=O)C1C(c1cccc(O)c1)c1c(C)[nH]n(-c2ccc(Cl)cc2)c1=O (stereo unspecified),-23.6%
7,Cn1c(CNc2ccc(O)cc2)nc2ccccc21,-19.7%
8,CCCN(CC1CC1)c1nc(N)c2c(N)nc(OC)cc2c1C#N,10.2%
9,Cc1ccc(-n2nc(C)c3c2OC(N)=C(C#N)C3c2ccoc2)cc1 (stereo unspecified),1.75%
10,O=C1CC(c2ccco2)CC(O)=C1C=Nc1cc(Cl)ccc1O (stereo unspecified),-2.5%
11,Cc1cc(NC(=O)CSc2nc3cc(C(=O)NCCCOC(C)C)ccc3c(=O)n2Cc2ccco2)no1,6.6%
12,N#Cc1c(N(CCO)CCO)nc(N)c2c(N)nc3c(c12)CC(=O)N3CC1CCCO1 (stereo unspecified),41.8% (active)
13,Cc1ccc(NC(=O)CCC(=O)OCC(=O)c2ccc(-c3ccccc3)cc2)cc1,-1.75%
14,COc1ccccc1/C=C/C=c1\sc2nc(=O)c(Cc3ccccc3)nn2c1=O,0.1%
15,CCn1c(NC(=O)c2ccccc2)nc2ccccc21,1.3%
16,N=C1S/C(=C\c2ccco2)C(=O)N1c1ccc2c(c1)OCO2,12.6%
17,CC(C)Cn1c(N)c(C(=O)NCC2CCCO2)c2nc3ccccc3nc21 (stereo unspecified),34% (active)
18,CCc1cc(=O)oc2c3c(cc(OCC(=O)NCCCCCC(=O)O)c12)OC(C)(C)CC3,29.8%
19,NS(=O)(=O)c1ccc(NC2=CC(=O)C(=O)c3ccccc32)cc1,9.2%
20,CC(=O)C1=C(O)C=C(c2ccco2)CC1c1ccco1 (stereo unspecified),-2.85%
21,Cc1ccc(C2Nc3cccc4cccc(c34)N2)s1,-32.4%
22,Cc1ccc(C)c(OCC(=O)Nc2nonc2NC(=O)COc2cc(C)ccc2C)c1,-13.6%
23,COc1ccc(C(=O)Nc2ccc(-c3nnn(CC(=O)N4CCN(C(=O)c5ccco5)CC4)n3)cc2)cc1,25.6%

row,Structure (SMILES),inhibition
1,CN(C)c1cc(Nc2cccc(O)c2)c([N+](=O)[O-])c2nonc12,-1.05%
2,COCCn1c(-c2ccco2)nc2nc3ccccc3nc21,12.7%
3,COc1c(C)oc2cc(O)ccc2c1=O,41% (active)
4,O=C(O)c1cc(Cl)c(Cl)cc1C(=O)Nc1cccc2ncccc12,2.4%
5,Cc1cc2c(NC(=O)Nc3ccccc3)cccc2nn1,-6.1%
6,COc1cccc2c(SCC(=O)N/N=C/c3ccc(O)cc3O)cc(C)nc12,15.7%
7,C=CCOc1c(Cl)cc(CNc2ccc3[nH]c(=O)[nH]c3c2)cc1OC,-12.6%
8,Cc1ccc(NC2=CC(=O)C(=O)c3ccccc32)cc1,-12.4%
9,OCCNC(=S)Nc1ccc2nsnc2c1,10.1%
10,CC(C)c1ccc(NC(=O)C[n+]2ccn(C3=C([O-])c4ccccc4C3=O)c2)cc1,-10.2%
11,O=C1NNC(c2ccccc2)=N/C1=C\c1ccccc1Cl,-7.9%
12,O=C(NC(=S)Nc1cccc2c(O)cccc12)c1ccco1,-6.9%
13,CCCCC(=O)NC(c1ccccc1Cl)c1ccc2cccnc2c1O (stereo unspecified),-42.6%
14,COc1ccc(-c2cc(C(F)(F)F)n3ncc(C(=O)NCc4ccco4)c3n2)cc1,44.1% (active)
15,O=C(Nc1ccc(-n2nncc2-c2ccco2)cc1)c1cc2ccccc2oc1=O,9.4%
16,Cc1c(CC(=O)N2CCN(C(=O)C3COc4ccccc4O3)CC2)c(=O)oc2c(C)c(O)ccc12 (stereo unspecified),66.6% (active)
17,Cc1ccc(-c2nn(-c3ccccc3)cc2/C=C2\SC(=S)N(CCCCCC(=O)O)C2=O)o1,37% (active)
18,c1cc(Nc2ncnc3sc4c(c23)CCC4)ccn1,42.9% (active)
19,O=C1NC(=O)c2cc(NC(=O)C3CCCCC3)ccc21,25.4%
20,NNC(=O)c1oc2nc(-c3cccs3)cc(-c3ccco3)c2c1N,12.8%
21,CC(C)(C)OC(=O)c1c(N)n(CCCN2CCCC2=O)c2nc3ccccc3nc12,41.4% (active)
22,NS(=O)(=O)c1ccc(NC(=O)c2ccc(-c3ccccc3)cc2)cc1,-3.1%
